Among the data in PubChem BioAssay AID1852 (Sanford-Burnham Center for Chemical Genomics, 2009) are inhibition values, retold here.

Molecules are shown by their SMILES. Screen size: about 2,500 compounds; about 1,100 (44%) were called active. So high a share suggests a set chosen from earlier hits. The list shows a part of the results. Values without a mark were called inactive.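 The calls were made as follows: active = inhibition above 50% at 4 µM in the single-point screen; inactive = inhibition of 50% or less.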

The nature of the assay: blockers of TNF-a NF-kB luciferase induction – cell-based, HEK293T NF-kB-Luc, luminescence, selectivity assay for NOD1/NOD2 signaling inhibitor project, primary screen (AID 1852). As to conditions: TNF-a induced, 14 h, at 4 µM, hits give high values.
As to `CC(=O)c1c(C)[nH]c(C(=O)OCC(=O)Nc2sc3c(c2C#N)CCCC3)c1C`, the inhibition is 58.6% (active).
Next, `COc1ccc(C(C(=O)NC2CCCCC2)N(C(=O)CCl)c2ccc(OC)cc2)cc1` (configuration not stated): 40.2%.
For `COc1ccc(C2=Nn3c(nnc3-c3ccncc3)SC2)cc1` the value was 70.4% (active).
Turning to `O=C(Nc1nnc(-c2ccccc2Cl)o1)c1ccc(S(=O)(=O)N2CCCCCC2)cc1`, the inhibition is 93.9% (active).
For `Cc1ccc(NC(=O)C2CCN(c3ncnc4c3nc3n4CCCCC3)CC2)cc1Cl` the value was 31.7%; for `CCCCN(CC)S(=O)(=O)c1ccc(C(=O)Nc2nnc(-c3ccccc3Cl)o2)cc1`, 59.6% (active); for `COc1ccc(CCNC(=O)c2ccc3c(c2)N(Cc2ccccc2)CCS3)cc1OC`, -41.1%.
As to `O=C(O)c1ccc(S(=O)(=O)/N=C2\C=C(Nc3ccccc3F)C(=O)c3ccccc32)cc1`, the inhibition is 89.6% (active).
For `CC(=O)N1CCCc2cc(S(=O)(=O)N3CCCC(C(=O)N4CCN(c5cc(C)ccc5C)CC4)C3)ccc21` (configuration not stated) the value was 45.4%; for `O=C(CN1CCN(c2cccc(Cl)c2)CC1)Nc1ccc(S(=O)(=O)N2CCOCC2)cc1`, 23.3%.
For `O=C(O)c1ccc(N/N=C/c2ccc(OC(=O)c3ccccc3Cl)cc2)cc1` the value was 7.7%.
In the case of `COC(=O)c1cccc(NS(=O)(=O)c2cccs2)c1C`, the inhibition was 7.7%.
Take `O=[N+]([O-])c1cc(Br)c(O)c(/C=N/Nc2nc3ccccc3s2)c1`: the inhibition is 79.2% (active).
Next, `Cc1cc(/C=N/Nc2nc(N)ncc2[N+](=O)[O-])c(C)n1-c1ccccc1F`: 26.6%.
For `CCCCN(CC)c1nc(-c2ccncc2)nc2ccccc12` the value was 34.7%.
For `Cc1cc(NC(=O)c2ccccc2NS(=O)(=O)c2c(C)c(C)cc(C)c2C)no1` the value was 9.8%.
`COc1ccc(CCN2C(=S)N(c3ccc(Cl)cc3)C(=O)C2CC(N)=O)cc1OC` (configuration not stated): the inhibition was 17.3%.
Turning to `C/C(=N\NC(=O)c1ccc(F)cc1)c1ccccn1`, the inhibition is 106% (active).
Next, `O=C(CN1C(=O)c2ccccc2S1(=O)=O)c1ccc2c(c1)OCCO2`: 95% (active); `O=c1nc(/C=C/c2cc([N+](=O)[O-])ccc2Cl)cc(C(F)(F)F)[nH]1`: -16.6%; `COc1ccc2cc3c(N)nn(C(=O)c4cccc([N+](=O)[O-])c4)c3nc2c1`: 65.4% (active).
For `O=C(Nc1sc2c(c1C(=O)O)CCCC2)c1ccc(F)cc1` the value was -13.9%; for `O=C(O)CCC(=O)c1ccc2ccc3cccc4ccc1c2c34`, 50% (active).
For the molecule `COc1cc(S(=O)(=O)NCc2ccncc2)ccc1Br`, the inhibition is 45.8%.
For `CCOc1ccc(OCCN2C(=O)NC3(CCCc4ccccc43)C2=O)cc1` (configuration not stated) the value was 18.7%; for `CCCCCCCCCn1c2c(c(=N)c3c1CCC3)CCC2`, 74.8% (active); for `C[C@@H](C(=O)Nc1ccc2ccccc2c1)[C@@H]1C[C@@]1(C)[C@@H](NC(=O)c1cccnc1)c1ccccc1`, 11%.
Next, `COc1ccc(NS(=O)(=O)c2ccc3ccccc3c2)c2ncccc12`: 27.9%; `O=C(O)c1ccc(N/N=C/c2ccc(OC(=O)c3cccc(Cl)c3)cc2)cc1`: -26.3%; `CCN1/C(=C/c2ccc3cc(C)ccc3[n+]2CC)Sc2ccccc21`: 76.1% (active).
For `COc1ccc(C(=O)/C=C/C(=O)N(CC(=O)NC2CCCCC2)Cc2ccccc2OC)c(O)c1` the value was 33.1%; for `CCOC(=O)c1c(-c2ccccc2)oc2cc(Br)c(O)c(C=O)c12`, 50%.
For `CC(C)(C)c1ccc(C(=O)O/N=C(\N)c2ccccc2)cc1`, the inhibition is 51% (active).
For `COc1cc(CNc2ccc3[nH]c(=O)[nH]c3c2)ccc1OCc1ccccc1C` the value was 37.1%.
For `COc1ccc2nc(N3CCCCC3)c(/C=C3\SC(=S)NC3=O)cc2c1` the value was 43.6%.
For `COc1cc(/C=C/C(=O)c2ccc(C)cc2)ccc1OCC#N` the value was 19.5%.
For `COc1ccc(NC(=O)/C(Cl)=C(/Cl)S(=O)Cc2ccccc2Cl)cn1` (configuration not stated), the inhibition was 98.2% (active).
In the case of `COc1cc([N+](=O)[O-])ccc1-c1ccc(/C=N/NC(=O)c2ccccc2O)o1`, the inhibition is 0.6%.
In the case of `O=C(NC(NNc1ccc([N+](=O)[O-])cc1)(C(F)(F)F)C(F)(F)F)c1ccc(Cl)cc1`, the inhibition was 50.3% (active).
Next, `COc1ccc2nc(Nc3nc(C)c(C(C)=O)s3)sc2c1`: -12.9%; `Cc1csc2ncnc(N3CCN(C(=S)Nc4ccc(C(F)(F)F)cc4)CC3)c12`: 66.1% (active).
For `CC1Cc2cc(-c3csc(NC(=O)Cc4cccs4)n3)ccc2N1S(C)(=O)=O` (configuration not stated) the value was 60.6% (active); for `C=CCn1c(O)c(N=NC(=S)Nc2cccc(OC)c2)c2ccccc21`, 12%.
For the molecule `CCn1nc(C)cc1C(=O)NC1CCCc2c1cnn2-c1ccc(C)c(C)c1` (configuration not stated), the inhibition was 58.9% (active).
For `Cc1ccc(-c2nn(-c3ccccc3)cc2/C=N/NC(=O)c2ccc(Br)o2)cc1` the value was 95.5% (active).
For `CN1/C(=C/c2cc[n+](C)c3ccccc23)C=Cc2ccccc21` the value was 47.9%.
For `O=c1c2ccccc2nc(/C=C/c2cc(Br)ccc2O)n1CCCO` the value was 59% (active); for `CCOC(=O)c1ccc(NC(=O)C2CCCN(S(=O)(=O)c3ccc(F)cc3)C2)cc1` (configuration not stated), -6.1%; for `N#Cc1c2ccc(O)cc2n2ccccc12`, 70% (active).
For the molecule `O=c1c2c(nc3c(-c4ccc(Cl)cc4)c[nH]n13)CCCC2`, the inhibition is 75.3% (active).
For `CCCS(=O)(=O)c1cnc(C2COc3ccccc3O2)nc1N` (configuration not stated) the value was 48.4%; for `Cc1cc(C)nc(OC(C(=O)O)C(OCCc2ccccc2)(c2ccc(F)cc2)c2ccc(F)cc2)n1` (configuration not stated), -13.2%; for `CC(=O)N1CC(C)Sc2ccc(S(=O)(=O)NCCc3ccc(C)cc3)cc21` (configuration not stated), 44.7%.
Next, `C/C(=N\NC(=O)c1cc(C2CC2)nc2ccccc12)c1ccc(O)cc1O`: 66.6% (active); `COCCn1c(C)cc(C(=O)COc2ccc(C)nc2[N+](=O)[O-])c1C`: 79.2% (active); `COc1ccc(-n2c(C)cc(C(=O)CSc3nnc(-c4cccs4)o3)c2C)cc1`: 71.7% (active).
For `O=C(/C=C/c1ccc([N+](=O)[O-])s1)N1CCCCC1` the value was 54.6% (active); for `COc1cccc(OCc2cc(C(=O)NCc3cnc4ccccn34)no2)c1`, 4.4%; for `O=C(COC(=O)c1ccccc1C(=O)c1ccc(Cl)c([N+](=O)[O-])c1)NC1CCCCCC1`, 27.6%.
Regarding `O=C(Nc1cc(Cl)ccc1-n1cncn1)c1ccc([N+](=O)[O-])s1`, the inhibition was 34.3%.
Next, `COc1ccc(NC(=O)c2cc(N3C(=O)C4C5CCC(C5)C4C3=O)ccc2Cl)c(OC)c1` (configuration not stated): 30.6%; `N#C/C(=C(/O)COC(=O)COc1cccc(Br)c1)c1nc2ccccc2[nH]1`: 33%.
For `Nc1nn2c(-c3ccccc3)cc(=O)[nH]c2c1N=Nc1ccc(Br)cc1` the value was 78.7% (active).
For `O=C(NCc1ccccc1)C1=C[C@@H](c2csc3ccccc23)C[C@@H](OCCCCO)O1` the value was 69.1% (active).
Turning to `Cc1ccc(N(Cc2cc(=O)[nH]c3ccccc23)C(=O)CCl)c(C)c1`, the inhibition was 100% (active).
Next, `CCN1/C(=C/c2cccc[n+]2C)Sc2ccc(OC)cc21`: 50.4% (active); `CC(=O)Cn1ncc(Br)c(Br)c1=O`: 95% (active); `Cc1ccc(S(=O)(=O)Nc2ccccc2C(=O)Nc2nc(-c3ccc(F)cc3)cs2)cc1`: 79.9% (active).
Next, `COc1cccc(NC(=O)CCC2CCN(C(=O)c3cncs3)CC2)c1`: 4.6%.
Turning to `Nc1ncncc1-c1ccc2ccccc2c1`, the inhibition was 16.7%.
For `O=C(O)c1cccc(N/N=C/c2cccs2)c1` the value was -23%.
For the molecule `O=[N+]([O-])c1cc(/C=N/Nc2nc3ccccc3[nH]2)c(O)cc1O`, the inhibition was 66.5% (active).
For the molecule `CC(C)(C)C(=O)/C(=C/c1ccc(Cl)cc1)n1cncn1`, the inhibition is 73.3% (active).
Regarding `O=C(Nc1cccc(NC(=O)c2ccc(-c3cccc(Br)c3)o2)c1)c1ccco1`, the inhibition is -15.4%.
As for `COc1cc(C(=O)Nc2cccc(-c3nc4cc(C)ccc4o3)c2)cc(OC)c1OC`, the inhibition was -51.1%.
For `Cc1cc(OCC(=O)Nc2ccncc2)cc(C)c1Cl` the value was 41%.
For `CC(=O)c1c(C)[nH]c(C(=O)Nc2nc(-c3ccccc3)c(C)s2)c1C` the value was -37.3%; for `COc1ccc(OC)c(CCNC(=O)c2ccc3c(=O)[nH]c4c(C(=O)NC(C)C)sc(=S)n4c3c2)c1`, 35.7%.
For `O=S(=O)(Nc1nc2ccccc2nc1N1CCN(c2ccccc2F)CC1)c1ccc(Cl)cc1` the value was 86.2% (active); for `Cc1sc2nc(CSc3ccccc3)nc(N3CCC(C(N)=O)CC3)c2c1C`, 53.5% (active); for `FC(F)(F)c1cnc(NNC(=S)Nc2ccccc2Cl)c(Cl)c1`, -6.8%.
For `Cn1nccc1C(=O)NC1CCCc2c1cnn2-c1ccc(F)cc1F` (configuration not stated), the inhibition was 39.9%.
In the case of `Oc1c(Br)cc(Br)cc1/C=N/Nc1ccc(Cl)nn1`, the inhibition is 44.5%.
Next, `O=C(Nc1nc(-c2ccccn2)cs1)c1cc(Cl)ccc1[N+](=O)[O-]`: 105% (active); `COc1cccc(C(=O)Nc2sc3c(c2C(=O)O)CCCC3)c1`: 30.7%; `CCc1ccc(S(=O)(=O)Nc2ccc(O)c3ccccc23)cc1`: 36.3%.
Next, `Cc1ccc(C(=O)NC(=C(Cl)Cl)S(=O)(=O)c2ccccc2)cc1`: 97.7% (active); `O=C(Nc1sc2c(c1C(=O)O)CCCC2)c1ccccc1Cl`: 25%.
Next, `Cc1ccc(S(=O)(=O)Nc2cc(C(C(=O)OC(C)C)C(=O)C(F)(F)F)c(O)c3ccccc23)c(C)c1` (configuration not stated): 72% (active); `O=C(Nc1nnc(SCc2c(Cl)cccc2Cl)s1)c1cccc([N+](=O)[O-])c1`: 83.1% (active); `Cc1ccc(C(=O)Nc2sc3c(c2C(=O)O)CCCC3)o1`: -42.9%.
Take `COc1ccc(NC(=O)c2c(Nc3ccccc3)sc(C(=O)c3ccc(F)cc3)c2N)cc1`: the inhibition was 10%.
